Results published in PubChem BioAssay (Tox21).
Several values for one entry are separate records, joined by “and”; a condition that tells them apart may be missing. Equal entries are not always repeated. Inconclusive results are not listed. More than one record can exist for a structure, and the calls need not agree. Activity calls are given as the source filed them. Unless noted, the call rests on the fitted dose curve.

Assays:
[1] = Nuclear factor erythroid 2-related factor 2/antioxidant responsive element (Nrf2/ARE) small molecule agonists: qHTS cell viability counter screen in human keratinocytes (AID 1919968; active means well fitted curve in the direction sought with a large enough effect in the repeat runs; an effect the other way counts as inactive or inconclusive; further: nearly all actives have a fitted effect of over 55% in size; further: potency means the concentration at half of the fitted maximal effect)
Summary of the method: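 Viability counter-screen: KeratinoSens reporter cells, DMSO-delivered compounds, 23 h at 37 C, CellTiter-Fluor fluorescence.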

[2] = target: Gonadotropin-releasing hormone receptor (Homo sapiens) (UniProt P30968); experiment: Human gonadotropin-releasing hormone receptor (GnRHR) small molecule agonists, calcium flux assay in GnRHR-HEK293 cells (AID 1920063); further: nearly all actives have a fitted effect of over 35% in size
Gonadotropin-releasing hormone receptor (Homo sapiens), sequence (P30968 whole entry, looked up): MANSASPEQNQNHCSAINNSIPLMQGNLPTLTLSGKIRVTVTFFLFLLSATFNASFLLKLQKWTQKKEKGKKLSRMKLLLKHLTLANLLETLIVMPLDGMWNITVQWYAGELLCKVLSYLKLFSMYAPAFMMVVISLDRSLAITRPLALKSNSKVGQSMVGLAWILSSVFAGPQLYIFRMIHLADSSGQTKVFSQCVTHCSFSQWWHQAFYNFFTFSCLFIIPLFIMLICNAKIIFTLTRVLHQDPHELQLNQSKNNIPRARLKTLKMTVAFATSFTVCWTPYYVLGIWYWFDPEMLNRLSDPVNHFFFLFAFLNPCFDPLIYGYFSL
Summary of the method: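 Tox21-format agonist screen using human GnRHR-expressing HEK293 cells and a fluorescent calcium dye; kinetic 3-min fluorescence reading after compound addition, 15-point concentration series run in triplicate.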

[3] = target: KiSS-1 receptor (Homo sapiens) (UniProt Q969F8); experiment: Human kisspeptin (KISS1R) small molecule agonists, calcium flux assay in KISS1R-HEK293 cells (AID 1920064; active means well fitted curve in the direction sought with a large enough effect in the repeat runs; an effect the other way counts as inactive or inconclusive)
KiSS-1 receptor (Homo sapiens), sequence (Q969F8 whole entry, looked up): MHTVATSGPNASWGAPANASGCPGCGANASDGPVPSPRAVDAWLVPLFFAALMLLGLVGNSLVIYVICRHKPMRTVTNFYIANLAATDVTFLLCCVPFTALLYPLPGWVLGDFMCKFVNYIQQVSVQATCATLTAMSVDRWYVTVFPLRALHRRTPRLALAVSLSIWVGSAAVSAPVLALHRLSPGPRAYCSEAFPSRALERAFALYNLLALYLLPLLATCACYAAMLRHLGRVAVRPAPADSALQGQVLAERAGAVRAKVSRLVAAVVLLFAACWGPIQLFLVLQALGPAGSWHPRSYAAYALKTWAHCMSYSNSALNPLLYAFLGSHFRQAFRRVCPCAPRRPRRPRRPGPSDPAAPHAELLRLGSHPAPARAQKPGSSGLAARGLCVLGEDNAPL
Summary of the method: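 Intracellular calcium mobilization in KISS1R-HEK293 cells was recorded by fluorescence (Ex/Em 480/540) for 3 min following compound addition to cells pre-loaded 1 h with calcium dye.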

[4] = G protein-coupled receptor (GPCR) small molecule agonists, calcium flux assay: HEK293 wild type cell line counter screen (AID 1920065)
Summary of the method: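 In this agonist-mode screen, ATP is the positive control and DMSO the vehicle. Cells grow 18 h before a 1 h dye incubation at 37 C; signal is taken at Ex/Em 480/540 over 3 min.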

[5] = p53 small molecule agonists, cell-based qHTS assay with rat liver microsomes (AID 1963578)
Summary of the method: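 Each plate received p53RE-bla cells, then compound, then rat liver microsomes and NADPH (both 0.5 mg/mL final). Plates were held 16 h at 37 C, and beta-lactamase activity was detected with LiveBLAzer over 2 h.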

[6] = p53 small molecule agonists, cell-based qHTS assay with human liver microsomes: qHTS cell viability counter screen (AID 1963579); further: nearly all actives have a fitted effect of over 45% in size; further: potency means the concentration at half of the fitted maximal effect
Summary of the method: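 Tox21 library compounds, delivered from DMSO stocks, were tested on p53RE-bla cells together with 0.5 mg/mL human liver microsomes and 0.5 mg/mL NADPH (final) over 16 h at 37 C; CellTiter-Glo luminescence served as the cytotoxicity measure.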

[7] = p53 small molecule agonists, cell-based qHTS assay with rat liver microsomes: qHTS cell viability counter screen (AID 1963580); further: nearly all actives have a fitted effect of over 45% in size
Summary of the method: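 p53RE-bla HCT-116 cells were exposed 16 h at 37 C to compounds with rat liver microsomes (0.5 mg/mL) and NADPH (0.5 mg/mL). Viability was measured in the same wells as ATP content by CellTiter-Glo luminescence.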

[8] = p53 small molecule agonists, cell-based qHTS assay (AID 1963582; active means well fitted activation curve with a large enough effect in the signal ratio in the repeat runs, not every such curve was filed as active; the % refers to the signal ratio)
Summary of the method: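 Agonist activity was scored from beta-lactamase FRET fluorescence in p53RE-bla cells treated 16 h at 37 C with compounds in DMSO, substrate incubation being 2 h at room temperature.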

[9] = cAMP Responsive Elements (CRE) small molecule antagonists, cell-based qHTS assay (AID 1963591; active means well fitted inhibition curve with a large enough effect in the signal ratio in the repeat runs, not every such curve was filed as active; the % refers to the signal ratio)
Summary of the method: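 qHTS in CRE-bla HEK 293T cells: compound in DMSO, then 0.25 uM NKH477 (final), 3 h at 37 °C/5% CO2; beta-lactamase FRET read-out after 2 h substrate incubation.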

[10] = target: Beta-2 adrenergic receptor (Homo sapiens) (UniProt P07550); experiment: Adrenergic beta2 receptor (ADRB2) small molecule antagonists, cell-based qHTS assay (AID 1963592); further: series mostly up to about 92 µM; nearly all actives have a fitted effect of over 50% in size
Beta-2 adrenergic receptor (Homo sapiens), sequence (P07550 whole entry, looked up): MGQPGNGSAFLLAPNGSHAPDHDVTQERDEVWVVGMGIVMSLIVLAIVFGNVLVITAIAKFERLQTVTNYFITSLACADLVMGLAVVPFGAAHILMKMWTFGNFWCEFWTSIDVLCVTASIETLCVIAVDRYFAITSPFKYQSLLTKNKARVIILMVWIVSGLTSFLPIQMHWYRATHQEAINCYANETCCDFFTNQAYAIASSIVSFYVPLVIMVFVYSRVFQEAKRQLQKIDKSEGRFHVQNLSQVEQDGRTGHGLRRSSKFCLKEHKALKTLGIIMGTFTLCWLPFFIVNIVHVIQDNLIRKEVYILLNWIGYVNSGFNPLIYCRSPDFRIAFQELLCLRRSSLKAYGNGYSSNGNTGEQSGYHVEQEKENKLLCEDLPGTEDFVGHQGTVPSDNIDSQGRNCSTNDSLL
Summary of the method: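 Cells (CHO, stable ADRB2 overexpression) incubated 18-20hr at 37C; compounds added from DMSO; agonist mix (1nM isoproterenol, 100uM IBMX, 25uM Ro-20-1724) added; 0.5hr RT; d2-cAMP and anti-cAMP-cryptate added; 1hr RT; 665/615 nm read.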

[11] = target: Beta-2 adrenergic receptor (Homo sapiens) (UniProt P07550); experiment: Adrenergic beta2 receptor (ADRB2) small molecule agonists, cell-based qHTS assay (AID 1963593);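 further: CHO cells stably overexpressing human ADRB2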
Summary of the method: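 CHO cells stably over-expressing ADRB2 were plated overnight at 37C, then dosed with compounds plus a stimulation mix containing 100uM IBMX and 25uM Ro-20-1724 for 0.5hr at room temperature. cAMP was measured by HTRF competition, 1hr.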

[12] = target: D(2) dopamine receptor (Homo sapiens) (UniProt P14416); experiment: Dopamine D2 receptor (DRD2) small molecule agonists, cell-based qHTS assay (AID 1963594); further: nearly all actives have a fitted effect of over 35% in size
D(2) dopamine receptor (Homo sapiens), sequence (P14416 whole entry, looked up): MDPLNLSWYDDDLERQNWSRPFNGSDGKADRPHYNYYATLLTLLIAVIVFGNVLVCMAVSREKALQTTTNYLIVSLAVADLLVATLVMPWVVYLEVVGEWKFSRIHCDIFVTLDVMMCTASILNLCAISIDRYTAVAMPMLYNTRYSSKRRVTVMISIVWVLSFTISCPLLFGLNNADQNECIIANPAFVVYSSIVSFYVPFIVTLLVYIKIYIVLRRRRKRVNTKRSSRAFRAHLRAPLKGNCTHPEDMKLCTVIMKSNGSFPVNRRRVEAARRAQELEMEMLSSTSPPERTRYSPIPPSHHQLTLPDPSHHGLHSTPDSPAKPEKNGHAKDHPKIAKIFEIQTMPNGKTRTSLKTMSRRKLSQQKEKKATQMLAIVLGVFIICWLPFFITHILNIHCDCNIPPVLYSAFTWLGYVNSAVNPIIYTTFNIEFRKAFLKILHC
Summary of the method: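 HEK293 cells stably expressing human DRD2, pre-treated with PDE inhibitor Ro20-1724 (0.1 mM final) and compound 10 min at room temperature, then stimulated with NKH477 (200nM […]) for 30 min. cAMP read by HTRF (665/620 nm).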

[13] = target: D(2) dopamine receptor (Homo sapiens) (UniProt P14416); experiment: Dopamine D2 receptor (DRD2) small molecule antagonists, cell-based qHTS assay (AID 1963595; active means well fitted inhibition curve with a large enough effect in the signal ratio in the repeat runs, with a control signal flat; the % refers to the signal ratio)
Summary of the method: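 Stable D2 receptor HEK293 line, 24 h after seeding. Compound preincubated 10 min, then quinpirole (12 nM) with forskolin analogue NKH477 (200 nM), 30 min, room temperature. Detection by time-resolved FRET of cAMP.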

[14] = p53 small molecule agonists, cell-based qHTS assay with human liver microsomes (AID 1963577);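 further: p53 response element beta-lactamase reporter cells with liver microsomes plus NADPH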
Summary of the method: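 Metabolically competent format: test substances, human liver microsomes and NADPH (both 0.5 mg/mL final) incubated with p53RE-bla cells 16 h at 37 C. Beta-lactamase reporter signal then quantified by fluorescence.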

[15] = target: 5-hydroxytryptamine receptor 2A (Homo sapiens) (UniProt P28223); experiment: 5-hydroxytryptamine receptor 2A (HTR2A) small molecule agonists, cell-based qHTS assay (AID 1963587); further: nearly all actives have a fitted effect of over 30% in size
5-hydroxytryptamine receptor 2A (Homo sapiens), sequence (P28223 whole entry, looked up): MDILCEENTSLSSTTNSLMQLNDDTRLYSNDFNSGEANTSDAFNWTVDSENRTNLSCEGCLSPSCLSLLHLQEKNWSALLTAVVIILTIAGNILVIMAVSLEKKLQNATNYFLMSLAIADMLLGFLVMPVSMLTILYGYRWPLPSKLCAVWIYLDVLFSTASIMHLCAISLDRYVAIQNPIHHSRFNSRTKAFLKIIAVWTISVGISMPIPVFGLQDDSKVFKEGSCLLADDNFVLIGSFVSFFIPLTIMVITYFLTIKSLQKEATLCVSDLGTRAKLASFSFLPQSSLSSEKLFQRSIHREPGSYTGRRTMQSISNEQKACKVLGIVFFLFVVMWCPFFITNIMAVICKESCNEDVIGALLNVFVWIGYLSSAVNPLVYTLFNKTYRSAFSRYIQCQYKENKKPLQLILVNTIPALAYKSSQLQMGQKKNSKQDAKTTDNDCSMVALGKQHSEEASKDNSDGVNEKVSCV
Summary of the method: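 CHO cells stably expressing human HTR2A, plated 18 h, loaded with calcium dye 1 h at 37 C. Agonist mode: compounds added and intracellular calcium fluorescence recorded kinetically for 2 min at 1 sec intervals.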

[16] = target: Muscarinic acetylcholine receptor M1 (Homo sapiens) (UniProt P11229); experiment: Cholinergic receptor muscarinic 1 (CHRM1) small molecule antagonists, cell-based qHTS assay (AID 1963588); further: nearly all actives have a fitted effect of over 40% in size
Muscarinic acetylcholine receptor M1 (Homo sapiens), sequence (P11229 whole entry, looked up): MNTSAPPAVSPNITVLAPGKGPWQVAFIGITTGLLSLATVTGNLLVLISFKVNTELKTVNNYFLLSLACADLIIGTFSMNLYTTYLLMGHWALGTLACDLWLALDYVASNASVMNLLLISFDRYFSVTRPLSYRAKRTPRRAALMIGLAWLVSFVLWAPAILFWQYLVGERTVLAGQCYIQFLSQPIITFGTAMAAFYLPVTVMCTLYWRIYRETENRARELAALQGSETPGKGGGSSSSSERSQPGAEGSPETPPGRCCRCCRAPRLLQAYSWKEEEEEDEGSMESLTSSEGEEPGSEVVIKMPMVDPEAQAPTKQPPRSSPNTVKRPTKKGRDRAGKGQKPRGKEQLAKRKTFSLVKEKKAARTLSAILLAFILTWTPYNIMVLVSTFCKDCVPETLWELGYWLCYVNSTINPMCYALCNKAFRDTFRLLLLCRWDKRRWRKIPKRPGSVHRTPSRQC
Summary of the method: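 CHRM1-CHO calcium-flux assay, antagonist mode. Cells were seeded 18 h, dye-loaded 1 h at 37 C and given compound for 5 min at RT, then acetylcholine was added at 50nM. FDSS fluorescence was read 3 min; 15 concentrations, three runs.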

[17] = target: Muscarinic acetylcholine receptor M1 (Homo sapiens) (UniProt P11229); experiment: Cholinergic receptor muscarinic 1 (CHRM1) small molecule agonists, cell-based qHTS assay (AID 1963589); further: nearly all actives have a fitted effect of over 35% in size
Summary of the method: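 Stable CHRM1-CHO cells (human receptor) were incubated 18 h, dye-loaded for 1 h at 37 C and exposed to test compounds for agonist activity, with calcium-dependent fluorescence followed kinetically.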

[18] = cAMP Responsive Elements (CRE) small molecule agonists, cell-based qHTS assay (AID 1963590)
Summary of the method: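 FRET-based beta-lactamase readout (LiveBLAzer B/G, 2 h RT) quantified CRE activation in HEK 293T CRE-bla cells after 3 h treatment with DMSO-dissolved compounds.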

[19] = p53 small molecule agonists, cell-based qHTS assay: qHTS cell viability counter screen (AID 1963581); further: nearly all actives have a fitted effect of over 45% in size; further: potency means the concentration at half of the fitted maximal effect
Summary of the method: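 Compounds are pinned onto HCT-116 p53RE-bla cells and left 16 h at 37 C. Following the reporter FRET read, ATP is quantified by CellTiter-Glo luminescence after 30 min at room temperature.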

[20] = target: 5-hydroxytryptamine receptor 2A (Homo sapiens) (UniProt P28223); experiment: 5-hydroxytryptamine receptor 2A (HTR2A) small molecule antagonists, cell-based qHTS assay (AID 1963586); further: nearly all actives have a fitted effect of over 45% in size
Summary of the method: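 Antagonist-mode intracellular calcium assay: DOI (4 nM) added after 5 min compound pre-incubation at room temperature to dye-loaded HTR2A-CHO cells. Fluorescence followed for 3 min, sampled every second.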
On the % scale 0 is the no-effect control and ±100 the full control effect.

Clc1cccc(Cl)c1NC1=NCCN1
inactive: Potency [1] | Potency [2] | Potency [3] | Potency [4] | Potency [5] | Potency [6] | Potency [7] | Potency [8] | Potency [9] | Potency [10] | Potency [11] | Potency [12] | Potency [13]

O=c1oc2c(O)c(O)cc3c(=O)oc4c(O)c(O)cc1c4c23
inactive: activity change, negative = cytotoxicity [1] -4.32% [at 19 µM] | activity change [2] 0.294% [at 11.8 µM, stronger effect = higher value] | activation [3] -1.64% [at 15.8 µM] | activation [4] 0.163% [at 11.8 µM] | activation [14] -4.17% [at 13.5 µM] | activation [5] -5.41% [at 13.6 µM] | activity change, negative = cytotoxicity [6] 3.06% [at 13.5 µM] | activity change, negative = cytotoxicity [7] -3.76% [at 13.5 µM] | activation [8] -1.21% [at 13.5 µM] | activation [15] 2.19% [at 15.9 µM] | activity, negative = inhibition [16] 14.7% [at 12.6 µM] | activation [17] 0.409% [at 15.8 µM] | activation [18] -1.26% [at 19 µM] | activity change, negative = inhibition [9] -7.75% [at 18.9 µM] | activity change, negative = inhibition [10] -0.63% [at 19 µM] | activation [11] -28.3% [at 19 µM] | activation [12] 15.6% [at 19 µM] | activity change, negative = inhibition [13] 0.195% [at 18.9 µM]

CC(C)(C)NC[C@H](O)COc1nsnc1N1CCOCC1
inactive: Potency [1] | Potency [2] | Potency [3] | Potency [4] | Potency [14] | Potency [6] | Potency [7] | Potency [19] | Potency [8] | Potency [18] | Potency [12] | Potency [13]

CCN(CC)CCOc1ccc(/C(=C(\Cl)c2ccccc2)c2ccccc2)cc1
inactive: Potency [2] | Potency [3] | Potency [4] | Potency [7] | Potency [19] | Potency [12]
33.1 µM (active) and inactive: Potency [6]
active: Potency [1] 22.1 µM and 29.8 µM

OC1OC[C@@H](O)[C@H](O)[C@H]1O (stereo partly specified)
inactive: Potency [1] | Potency [2] | Potency [3] | Potency [4] | Potency [14] | Potency [5] | Potency [7] | Potency [19] | Potency [8] | Potency [20] | Potency [15] | Potency [17] | Potency [18] | Potency [9] | Potency [11] | Potency [12] | Potency [13]

O=C(c1ccc(OCCN2CCCCC2)cc1)c1c(-c2ccc(O)cc2)sc2cc(O)ccc12
45.8 µM (active) and inactive: Potency [6]
36.4 µM (active) and inactive: Potency [19]
inactive: Potency [2] | Potency [3] | Potency [4] | Potency [14] | Potency [7] | Potency [8] | Potency [10] | Potency [11] | Potency [12] | Potency [13]
active: Potency [1] 34.4 µM and 30.6 µM

C[C@]12CC[C@@H]3c4ccc(O)cc4CC[C@H]3[C@@H]1CCC2=O
inactive: Potency [1] | Potency [2] | Potency [3] | Potency [4] | Potency [6] | Potency [7] | Potency [19] | Potency [9] | Potency [10] | Potency [12] | Potency [13]

CC(C)(Oc1ccc(CCNC(=O)c2ccc(Cl)cc2)cc1)C(=O)O
inactive: Potency [1] | Potency [2] | Potency [3] | Potency [4] | Potency [6] | Potency [19] | Potency [18] | Potency [9] | Potency [10] | Potency [11] | Potency [12] | Potency [13]

CC(C)OC=O
inactive: Potency [1] | Potency [2] | Potency [3] | Potency [14] | Potency [5] | Potency [6] | Potency [7] | Potency [19] | Potency [8] | Potency [20] | Potency [15] | Potency [17] | Potency [18] | Potency [9] | Potency [10] | Potency [11] | Potency [12] | Potency [13]

CCCN[C@H]1CCc2nc(N)sc2C1
inactive: Potency [1] | Potency [2] | Potency [3] | Potency [4] | Potency [14] | Potency [5] | Potency [6] | Potency [7] | Potency [19] | Potency [8] | Potency [16] | Potency [17] | Potency [18] | Potency [9] | Potency [10] | Potency [11] | Potency [13]

Clc1ccc(C(c2ccccc2Cl)C(Cl)Cl)cc1 (stereo unspecified)
inactive: Potency [2] | Potency [3] | Potency [4] | Potency [14] | Potency [5] | Potency [6] | Potency [7] | Potency [8] | Potency [9] | Potency [10] | Potency [11] | Potency [12]
active: Potency [1] 61.1 µM | Potency [19] 40.8 µM

CC/C(=C(/CC)c1ccc(O)cc1)c1ccc(O)cc1
inactive: Potency [2] | Potency [3] | Potency [4] | Potency [14] | Potency [5] | Potency [6] | Potency [7] | Potency [19] | Potency [18] | Potency [9] | Potency [10] | Potency [11] | Potency [13]
active: Potency [1] 42.9 µM and 61.1 µM

COCCOCCOCCOCCOC
inactive: Potency [1] | Potency [2] | Potency [3] | Potency [4] | Potency [5] | Potency [6] | Potency [7] | Potency [19] | Potency [8] | Potency [20] | Potency [15] | Potency [16] | Potency [17] | Potency [18] | Potency [9] | Potency [10] | Potency [11]

O=S(=O)(O)c1ccccc1
inactive: Potency [1] | Potency [2] | Potency [3] | Potency [4] | Potency [6] | Potency [7] | Potency [20] | Potency [15] | Potency [17] | Potency [18] | Potency [10] | Potency [11] | Potency [12] | Potency [13]

CO[Si](CCCNCCNCCN)(OC)OC
inactive: Potency [1] | Potency [2] | Potency [3] | Potency [4] | Potency [14] | Potency [5] | Potency [6] | Potency [7] | Potency [19] | Potency [8] | Potency [15] | Potency [16] | Potency [17] | Potency [18] | Potency [9] | Potency [10] | Potency [12] | Potency [13]
